The supplement of paper PMC6555819

What was measured:
Test in all cases: PBM binding z-score (relative to random genomic background probes); higher = stronger binding; sequences stand for … in GC…GCGATTGACAGCGTAGAATGAAGG
[1] = tested on: RARb homodimer (NR concentration 270 nM)
Outline: (§1)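 Random background probes are the reference for binding z-scores. These scores derive from regression-normalized fluorescence on custom Agilent 4×180K protein-binding microarrays incubated 1 h with ligand-free nuclear receptor dimers. Binding was detected with antibodies against each partner (one per run).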

[2] = tested on: RARg:RXRa (NR concentration 270 nM, RXRa partner concentration 90 nM)
Outline: as §1

[3] = tested on: RARg homodimer (NR concentration 270 nM)
Outline: as §1

[4] = tested on: RXRa DBDmut IVT, anti-RXR (DBD mutation: RXRa K156A/R161A, NR concentration 90 nM)
Outline: as §1

[5] = tested on: RXRa homodimer (NR concentration 180 nM)
Outline: as §1

[6] = tested on: THRa:RXRa (NR concentration 90 nM, RXRa partner concentration 90 nM)
Outline: as §1

[7] = tested on: THRa homodimer (NR concentration 90 nM)
Outline: as §1

[8] = tested on: VDR homodimer (NR concentration 270 nM)
Outline: as §1

Row | Sequence | PBM binding z-score [1] | PBM binding z-score [2] | PBM binding z-score [3] | PBM binding z-score [4] | PBM binding z-score [5] | PBM binding z-score [6] | PBM binding z-score [7] | PBM binding z-score [8]
1 | TCTTGTAGATCAAAGGTTAAGGAAGCCGAAGCCT | 1.55 | 1.85 | 0.852 | 0.63 | 3.15 | 1.39 | -0.169 | -0.0198
2 | ATCTCTAGGTAACCAAGTTCAGTGCATGCCGAAC | 1.69 | 0.735 | 0.952 | 1.12 | 0.814 | 1.62 | 0.968 | 3.1
3 | CAAACTAGGTCACCGGAAGGTCAAAGTCCGCATG | 5.88 | 8.43 | 7.82 | 2.05 | 6.69 | 4.6 | 2.95 | 3.43
4 | ACTCTTAGTTGAGACGAGGGCAACCGATAGGTTG | 1.14 | 0.56 | 0.695 | 0.403 | 0.46 | 2.59 | 0.356 | 0.844
5 | TCTAGTTGGTCAAAGGTCAGACACTCGAAATGCG | 4.51 | 6.12 | 5.15 | 1.57 | 6.68 | 3.09 | 1.49 | 1.89
6 | GCCTATAGGTAATACAAGGTGAAAGTCCGATTGT | 0.782 | 0.406 | 0.334 | 0.0892 | 0.582 | 4.25 | 1.06 | -0.376
7 | TCATATAGGTATACAGGTGAAAGTCCGTAAGTTA | 0.863 | 0.487 | 0.35 | 1.58 | 1.14 | 0.729 | 0.585 | 0.541
8 | GTACCAAGGTGAATTGGTCGTTGATGAGTAGGCG | 0.471 | 0.331 | 0.444 | -0.385 | 0.215 | 1.17 | 0.25 | -0.534
9 | GTACCGAGGTGAATAGGTCGTTGATGAGTAGGCG | 1.73 | 2.95 | 1.64 | -0.0161 | 2.11 | 2.15 | 0.482 | 0.202
10 | CCTGTTAGGTCAATGGTCAGCTAAAGCAGCTCGC | 3.5 | 4.07 | 4.93 | 2.35 | 2.63 | 3.16 | 2.18 | 0.926
11 | GCGACTGGGGCATCAGCAGGTTATCATAACTTAA | 0.979 | 0.933 | 0.586 | -0.0902 | 0.555 | 1.05 | -0.305 | -0.259
12 | CCTACTGGGCCAAAAAGGTCATTGGTGCCGATAA | 4.58 | 4.6 | 4.13 | 0.562 | 4.92 | 3.13 | 0.738 | 2.89
13 | ACTATTAGTTGACTTACGGCAACCGATACGACGC | 0.0214 | 0.528 | 0.668 | 0.643 | 0.39 | 0.386 | -0.0482 | -0.179
14 | CTCGAAAGGTCGTGCTCAGGAGAGTATACCAAAC | 2.52 | 4.36 | 4.09 | 1.88 | 5.03 | 2.64 | 0.423 | 1.36
15 | AGTCAAAGATCATCTAGGTAACGTAAGATATGCT | -0.47 | 0.163 | 0.343 | -0.336 | 0.746 | 1.07 | -0.24 | -0.621
16 | AGAACGAGGGCAATGAGTTGATAGCCCGGGTGGC | 0.793 | 0.874 | 1.57 | 1.84 | 0.855 | 0.913 | -0.362 | 2.96
17 | CGAACTAGGTCAAGGACAGTGACTCTCCGCACGC | 3.26 | 3.85 | 4.74 | 1.45 | 2.69 | 3.31 | 2.26 | 0.341
18 | AGTCAAAGTTCACTAGGTAACGTGAGATTCAGCT | 3.59 | 4.82 | 5.55 | 3.83 | 3.61 | 1.87 | 0.0345 | 3.17
19 | CGTCCAAGGTCATAGGAGGTCAGTGTAGACAGAT | 5.63 | 6.73 | 7.24 | 3.82 | 6.53 | 5.46 | 3.59 | 4.71
20 | GATACAGGGTCAAGGACAGAGTACGCGTATTGAT | 3.58 | 5.67 | 5.78 | 2.36 | 6.51 | 3.85 | 2.14 | 2.72
21 | CGTCAAAGTTCAACTAAGGCAACGTAAAGCACGC | 4.17 | 5.79 | 6.64 | 4.64 | 5.05 | 4.74 | 0.241 | 3.68
22 | TATACAGTGTCAAAGGCCAGAGTACGAATGTCGA | 1.59 | 1.53 | 1.65 | -0.125 | 1.49 | 0.336 | -0.189 | 0.636
23 | CCGACTGGGGCATAAGGTTACCTTAAGCCAGCCC | 1.66 | 1.26 | 0.711 | -0.657 | 0.903 | 2.3 | 2.31 | -0.441
24 | TCTAGTTGGTAACGGAGGTCACACACGACGGGTA | 4.04 | 3.79 | 3.14 | 0.917 | 4.14 | 3.54 | 2.41 | 2.47
25 | CCAGACAGGTGAAAGGCAACTCAGTCTGGTACGC | 0.304 | 0.225 | 0.332 | -0.268 | 0.712 | 0.000923 | -0.701 | 0.202
26 | ATCGAAAGGTCGACGAGGCGAGTATACACCGTTT | 2.61 | 4.06 | 3.74 | 1.28 | 4.22 | 2.48 | -0.128 | 0.605
27 | CCTACTGGGCCACGGTCATTGATCAGTCAAAGCA | 1.5 | 0.43 | 0.896 | -1.25 | -0.391 | 0.204 | -0.144 | -0.135
28 | AGAATGAGGTTATTAAGATCAGCGAATTGCGGTC | 0.651 | 1.02 | 0.64 | 1.95 | 1.43 | 2.07 | 0.43 | 0.913
